Experimental data as given in PubChem BioAssay AID2685 (National Center for Advancing Translational Sciences (NCATS), 2010).
Values joined by “and” are separate entries in the source; they are usually repeats but may differ in a detail not shown here. Equal values may be shown once. Screen size: about 320,000 compounds; about 2,100 (0.66%) were called active. Roughly 53% stayed inconclusive and do not appear here. The sample holds actives, similar compounds and a random draw of the others, so the mix is not that of the screen. Calls come from the whole dose curve; as a rule, active = well fitted inhibition curve with a large enough effect in the signal ratio, with a control signal flat (not every such curve was filed as active); inconclusive = small, poorly fitted or top-dose-only effect, or effect the other way, or a change in a side signal; inactive = flat fitted curve, though single readings scatter; the % refers to the signal ratio.

test: qHTS Assay for Lipid Storage Modulators in Drosophila S3 Cells; settings: BODIPY lipid droplet fluorescence, 18-24 h, cells fed with added oleic acid; cell number change: measured here: cell count max response; series mostly up to 46.1 µM; lipid storage change, negative = inhibition: at the top concentration;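 for cell number change: cells counted by Cell Tracker Red CMTPX staining in the red channel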; for lipid storage change, negative = inhibition: % is set by controls: 0 for no effect and ±100 for the full control effect
Method in brief: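 Laser-scanning cytometry quantifies lipid droplet accumulation (500–530 nm total intensity; droplet/cell object ratio) in oleic acid-fed (400 uM added) Drosophila S3 cells treated with a concentration series. 20 uM Triacsin C defined 100% inhibition.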
Potency is the fitted concentration of half-maximal effect.

Structure (SMILES) | lipid storage change, negative = inhibition | cell number change [%] | Potency | outcome
Oc1ccc(/C=N/NC2=NCCCCC2)cc1 |  | 1.27 | 9.2 µM (active) | 
COc1ccc(CCN(C)CC(O)COC(c2ccc(F)cc2)c2ccc(F)cc2)cc1OC (stereo not drawn) | 2.95% (inactive) | -8.84 |  | 
C[C@H](NC(=O)C1(c2ccccc2)CCN(C(=O)[C@H]2CSCN2C(=O)OC(C)(C)C)CC1)C(=O)O |  |  | -15.3% and -9.67% | 
CC1=CC2=NC(=O)/C(=C\c3ccc(-c4ccc(Cl)cc4)o3)C(=N)N2O1 |  | 5.59 |  | inactive
Cc1ccc(N2C(=O)C(Cl)=C(N3CCOCC3)C2=O)c(C)c1 | 8.98% (inactive) | -6.56 |  | 
Cc1cc(C(=O)NCc2ccccc2)no1 | -20.2% (inactive) |  |  | 
O=C(O)c1ccccc1C(=O)N1CC=C(c2ccccc2)CC1 | -0.597% (inactive) | 1.73 |  | 
CN(C)c1ccc(NC(=O)CN2CCC(NC(=O)C3CCCCC3)CC2)cc1 | -9.2% (inactive) | 6.84 |  | 
Cc1cc(NC(=O)CCN2C(=O)/C(=C\c3ccccc3)SC2=S)no1 | -5.44% (inactive) | -8.06 |  | 
Cc1ccc(SCc2nc3ccccc3n2CC(=O)Nc2c(C)cccc2C)cc1 | -6.68% (inactive) | 5.98 |  | 
O=[N+]([O-])c1ccccc1S(=O)(=O)N1CCCCC1 |  |  | 3.66 µM (active) | 
CC(=O)C1=C(Nc2ccccc2)CC(C)(O)C(C(C)=O)C1c1ccccc1 (stereo not drawn) | 5.22% (inactive) | 6.32 |  | 
Cc1ccc2nc(SCC(=O)N3CCOCC3)[nH]c2c1 | -4.97% (inactive) | -6.28 |  | 
CCCOc1ccc(Br)cc1CSC(=N)N |  | -27.5 | 18.4 µM (active) | 
COc1cccc(NC(=S)N2CCN(C(c3ccccc3)c3ccccc3)CC2)c1 | 17% (inactive) |  |  | 
COc1ccc(OC)c(CNc2ncc(-c3ccc(F)cc3)n2C)c1 |  | -16.1 | 32.6 µM (active) | 
O=S1(=O)c2ccccc2Nc2ccccc21 | -5.34% (inactive) | 5.2 |  | 
C=CCC(Nc1ccccc1)c1ccc(OC)c(OC)c1 (stereo not drawn) | 16.3% (inactive) | 7.9 |  | 
N#Cc1c(OCC(=O)c2ccccc2)nc2c(c1-c1ccco1)CCc1ccccc1-2 |  | -13 | 8.2 µM (active) | 
O=C(c1cc2n(n1)C(C(F)(F)F)CC(c1ccc(Cl)cc1)N2)N1CCCC1 (stereo not drawn) |  |  |  | inactive
O=[N+]([O-])c1ccccc1/C=N\N1CCN(c2ccccc2)CC1 | -22% (inactive) | 0.964 |  | 
O=c1[nH]c(COc2ccc(Br)cc2Cl)nc2ccccc12 | 5.12% (inactive) | -15 |  | 
O=C(NC1CCCC1)C(c1c(F)cccc1Cl)N(C(=O)c1csnn1)C1CC1 (stereo not drawn) |  | -12.9 | 16.4 µM (active) | 
COc1cc(S(=O)(=O)NCc2ccccn2)c(OC)cc1Cl | 1.56% (inactive) | 4.19 |  | 

Structure (SMILES) | lipid storage change, negative = inhibition | cell number change [%] | Potency | outcome
Fc1ccc(-c2ccc(/C=N\n3cnnc3)o2)cc1Cl |  |  |  | inactive
CCn1nc(NS(=O)(=O)c2ccc([N+](=O)[O-])cc2)c2cc3cccc(C)c3nc21 |  | -19.5 | 1.46 µM (active) | 
Nc1cnc(Br)cc1Br | 0.0052% (inactive) | -3.4 |  | 
N#C/C(=C\c1ccc(O)cc1)C(=O)NCc1ccccc1 | 12.1% (inactive) |  |  | 
CCOC(=O)N1CCN(CC(O)COc2c(C)cc(C)cc2C)CC1 (stereo not drawn) | 7.41% (inactive) | 5 |  | 
CC(=O)Nc1ccc(S(=O)(=O)N2CCCC2)cc1 | -4.71% (inactive) | 12.4 |  | 
CC(C)CCN1CC(C(=O)NC(C)C)CC1=O (stereo not drawn) | 1.74% (inactive) | -5.32 |  | 
S=c1nc(C2CC2)n(-c2ccccc2)[nH]1 | -13.7% (inactive) | 6.79 |  | 
Cc1cccc(N2CCN(C(=O)C3(S(=O)(=O)c4ccc(Cl)cc4)CC3)CC2)c1C | 8.29% (inactive) | 0.245 |  | 
N/C(=N\OC(=O)c1cccnc1)c1ccccc1Cl | -0.604% (inactive) | -1.5 |  | 
O=C(NC1CCCCC1)c1cc(-c2ccc(F)cc2)on1 |  | 15.8 | 23.1 µM (active) | 
Cc1cc(C(=O)N/N=C/c2c(CO)cnc(C)c2O)c2ccccc2n1 |  | -19.9 | 5.17 µM (active) | 
Cc1ccccc1OCCC(=O)OCC(=O)Nc1ccc(C(N)=O)cc1 | 3.07% (inactive) | 0.749 |  | 
COC(=O)c1sccc1NC(=O)COc1ccc(F)cc1Cl | 16.3% (inactive) | 0.149 |  | 
COc1nc2ccccc2nc1CCC(=O)O | -2.96% (inactive) | -4.36 |  | 
Cc1ccc(C)c(C2C(=O)c3ccccc3C2=O)c1 | -0.949% (inactive) | -8.26 |  | 
CC1=C(C(=O)OCC2CCCO2)C(c2cccc(O)c2)NC(=O)N1 (stereo not drawn) | 7.62% (inactive) | -24.8 |  | 
COCCn1c(SCC(=O)Nc2ccc3c(c2)OCCO3)nnc1C(C)C | 14% (inactive) | 15.8 |  | 
CCN(CC)S(=O)(=O)c1ccc(/C=C/C(=O)OCC(=O)Nc2cccc3ccccc23)cc1 | 7.73% (inactive) | 15.5 |  | 
COc1ccc(NS(=O)(=O)c2cccc(C(=O)NCC(c3ccco3)N3CCCC3)c2)cc1 (stereo not drawn) |  | 21.4 |  | inactive
Cc1ccc(OCC(=O)Nc2cccc(-c3nnc(-c4ccccc4)o3)c2)cc1 | -1.29% (inactive) | 1.35 |  | 
COc1ccc(Cc2noc(CN3CCCN(Cc4ccc(F)cc4)CC3)n2)cc1OC | 1.97% (inactive) | -12.5 |  | 
COc1ccc(C(C)=O)cc1CSc1nnc(Nc2ccccc2C)s1 | 22.8% (inactive) |  |  | 
COc1ccccc1NC(=O)C(C/C=C(/C)Cl)C(C)=O (stereo not drawn) | 9.77% (inactive) | 12.3 |  | 
